Nrf2 ARE act: qHTS of Nrf2 Activators; AREc32 ARE-luciferase reporter (MCF7-derived line), luminescence, 24 h; Potency, µM (highest dose often 46.1 µM), usual class: activators; 0.31% of 410,000 active; also: nearly all actives have a fitted effect of over 65% in size
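AREc32 cells carrying an ARE-driven firefly luciferase reporter were seeded at 1000 cells/well in OPTI-MEM with 5% FBS, then exposed to compound for 24 hr at 37 deg C. Luminescence was read with Steady-Glo after 30 min at RT.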
Nrf2 block: Nrf2 qHTS screen for inhibitors; Potency, µM (highest dose often 46 µM), hits mostly inhibitors; A549 ARE-Fluc reporter, luciferase luminescence, 18-24 h; 2.1% of 360,000 active; AID 504444, 2011; also: nearly all actives have a fitted effect of over 60% in size
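Nrf2 activity is the BugLite luminescence, read 15 min after reagent at room temperature, following CellTiter-Fluor cytotoxicity readout (30 min, 37C). Compound titrations were applied for 18-24 h to 5000 A549 ARE_Fluc cells/well in 5% FBS OPTI-MEM.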
A549 viability: Nrf2 qHTS screen for inhibitors: counterscreen for cytotoxicity; A549 ARE-Fluc cells, CellTiter-Fluor viability, 18-24 h; Potency, µM (titrated, usually from 46 µM), hits mostly inhibitors; 0.16% of 390,000 active
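Cytotoxicity counterscreen: CellTiter-Fluor fluorescence was measured in A549 ARE_Fluc cells after 18-24 h of compound exposure in a concentration series. The subsequent BugLite luminescent read reports ARE-luciferase activity.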
IL-2 act: qHTS of IL-2 Activators; IL-2 activation reporter assay, cell-based qHTS; stimulated with anti-CD3/CD4/CD28 beads; in transgenic mouse T cells; activation, % (series mostly up to about 46 µM); 0.065% of 360,000 active; AID 652025, 2013; in the data active = activation above about 50%; inconclusive = mostly about 30% to 49%
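Screening format: compound pinned onto unstimulated transgenic mouse T cells, 60 min incubation, then anti-CD3/anti-CD4/anti-CD28 bead stimulation for 18 hours at 37 degrees C, followed by EGFP and DsRed detection.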
A number is an active result; n = inactive; u = inconclusive; x = no result shown; [ ] = another dose, or the depositor's remark. In the library only some 2.3% were active in any assay of this set; here they are far more common. Unless noted, calls follow the shape of the dose curve; as a rule, active = well fitted curve in the direction sought with a large enough effect; inconclusive = small, poorly fitted or top-dose-only effect, or another doubt; inactive = no such curve, though single readings can be large; an effect the other way counts as inactive or inconclusive.

SMILES	Nrf2 ARE act	Nrf2 block	A549 viability	IL-2 act
N=c1oc2cc(O)ccc2cc1C(=O)Nc1ccc(Br)cc1	n	21µM	n	n
Cc1ccccc1S(=O)(=O)Cc1ccc(C(=O)N2CC(C)CC(C)C2)o1 (configuration not stated)	n	n	n	n
Cc1ccc(Cl)cc1NC(=O)c1ccc2nc(CCc3ccccc3)oc2c1	n	x	n	x
N/C(=N\OC(=O)c1ccc(F)cc1)c1nonc1N	n	n	n	n
Nc1c(Cl)ncnc1NCc1cccnc1	n	n	n	n
O=C(c1ccc(Cl)c(S(=O)(=O)N2CCCC2)c1)N1CCN(c2ccccc2)CC1	n	15µM	n	n
Cc1sc2ncn(CCn3cnc4sc(C)c(C)c4c3=O)c(=O)c2c1C	n	16µM	n	n
COc1cc2ncnc(N(C)Cc3cccs3)c2cc1-c1ccc2c(c1)OCO2	x	n	n	x
O=C(NNC1=Nc2ccccc2SC1)c1ccc(Cl)cc1	n	10.3µM	u	n
Cc1ccnc(S(=O)(=O)Cc2ccc([N+](=O)[O-])cc2)n1	13µM	u	n	n
CC(/C=N/NC(=O)Cc1cccs1)=C\c1ccco1	14µM	n	n	n
COc1cc(NC(=O)CNc2cccc(S(=O)(=O)N3CCCC3)c2)cc(OC)c1	n	u	n	n
CC1=C(C(N)=O)C(c2ccc(C)cc2)n2nc(SCc3ccccc3F)nc2N1 (configuration not stated)	n	n[9.27 µM]	n	x
CCC1CCCCN1CC(=O)N1CCCc2c1c(=O)oc1ccc(OCc3ccccc3)cc21 (configuration not stated)	n	n	n	x
COC(=O)c1oc(-c2ccc(Cl)cc2)nc1C	n	u	n	n
CCOC(=O)c1csc(-c2ccc(OC)c(OC)c2)n1	n	n	n	n
O=C1c2ccccc2C(=O)N1c1cccc2ncccc12	x	n	n	x
Cc1ccccc1S(=O)(=O)Cc1ccc(C(=O)N2CCN(c3cccc(C)c3C)CC2)o1	n	10µM	u	n
O=C(c1ccc(N2CCCC2=O)cc1)N1CCN(c2ccc(Cl)cc2)CC1	n	18.4µM	n	n
N#CN1CCC(NC(=O)c2cccc(F)c2)CC1	x	n	n	x
COc1ccc(-n2nc(C(=O)Nc3ccc(C(C)=O)cc3)nc2-c2ccccc2)cc1	n	n	n	x
Cc1ccc(S(=O)(=O)/C(=C/Cl)NC(=O)c2ccccc2)cc1	u	18.4µM	n	n
Cc1cccc(Nc2nc(N)c([N+](=O)[O-])c(N3CCN(C)CC3)n2)c1	n	n	n	n
CCN(CC)S(=O)(=O)c1ccc(NC(=O)NCc2noc3ccc(C)cc23)cc1	n	18.4µM	u	x
N#C/C(=C/c1ccc(N2CCOCC2)o1)c1ccc(Cl)cc1	12.6µM	u	u	n
SMILES	Nrf2 ARE act	Nrf2 block	A549 viability	IL-2 act
O=C(NNC(=O)c1sc2cccc(Cl)c2c1Cl)NC1CCCCC1	n	9.2µM	n	n
Cc1cc(C)c(NC(=O)CCN2CCCCC2)c(C)c1	n	n	n	x
O=[S+]([O-])(c1ccc(N2CCOCC2)nc1)N1CCN([S+](=O)([O-])c2c(F)cccc2F)CC1	x	n	n	x
N=c1oc2ccccc2cc1C(=O)Nc1ccccc1	n	u	n	n
CCC(=O)OCC(=O)C1(OC(=O)CC)[C@H](C)C[C@H]2[C@H]3[C@H]([C@@H](O)C[C@@]21C)[C@@]1(C)C=CC(=O)C=C1C[C@H]3Cl (some centres not stated)	n	0.0517µM	n	n
Cc1ccc2nc(-c3ccc(N=Nc4cc(S(=O)(=O)O)c5ccccc5c4O)cc3)sc2c1S(=O)(=O)O	x	n	13µM	x
Cc1ccc(NS(=O)(=O)c2ccc3ccccc3c2)cc1C	x	u	n	x
COc1cc(C(=O)Nc2ccc(C(=O)c3cccs3)cc2)cc(OC)c1OC	n	21µM	n	n
O=C(NCc1ccccc1Cl)c1ccc(NC(=O)N2CCSc3ccccc32)cc1	n	n	n	x
CCOC(=O)c1csc(NC(=O)c2ccccc2)n1	n	u	n	n
CCOc1ccc(-n2c(-c3ccc(Cl)cc3)c[n+]3c2SCC3)cc1	n	n	n	n
CCOC(=O)N1CCC(NC(=O)c2cc(-c3ccc(F)cc3)[nH]c2C)CC1	n	23.1µM	n	n
O=S(=O)(c1ccc(Oc2ncnc3scc(-c4ccccc4)c23)cc1)N1CCOCC1	n	16µM	n	n
COc1ccc(S(=O)(=O)N2CCOCC2)cc1NC(=O)COC(=O)c1[nH]c(C)c(C(C)=O)c1C	n	u	n	n
COc1ccc(N(C)S(=O)(=O)c2cccc(C(=O)Nc3nc4ccccc4[nH]3)c2)cc1	n	23.1µM	n	n
Oc1ccc(N=Cc2ccc(OCc3ccccc3)cc2)cc1	14.1µM	u	u	n
CCCCOC(=O)c1ccc(NC(=O)/C(C#N)=C/c2ccc(-c3ccccc3)o2)cc1	n	u	n	x
O=C(Nc1ccc2[nH]c(=O)[nH]c2c1)c1ccc([N+](=O)[O-])o1	12.6µM	n	n	n
CCOC(=O)Cn1nc(C)c(NC(=O)COc2ccc(Cl)cc2C)c1C	n	23µM	n	x
CC(C)c1ccccc1NC(=O)COC(=O)CCN1C(=O)/C(=C\C=C\c2ccccc2)SC1=S	n	10µM	u	n
CCCCCC(=O)O[C@]1(C(C)=O)CC[C@H]2[C@@H]3CCC4=CC(=O)CC[C@]4(C)[C@H]3CC[C@@]21C	n	21µM	u	n
O=C(C1CCN(S(=O)(=O)c2ccc(-n3cnnn3)cc2)CC1)N1CCCCC1	n	13µM	n	n
O=C(CCNc1cccc(F)c1)c1cccc([N+](=O)[O-])c1	u	n	n	n
Cc1cc(Cl)ccc1OCC(=O)N(Cc1ccco1)Cc1ccccc1F	n	n	n	x
COc1ccc(N(C(=O)c2ccc(C(C)(C)C)cc2)S(=O)(=O)c2ccc(Cl)cc2)cc1	n	u	n	x
SMILES	Nrf2 ARE act	Nrf2 block	A549 viability	IL-2 act
CC(/C=N/NC(=O)c1cc(-c2ccncc2)nc2ccccc12)=C\c1ccco1	u	n	18µM	n
Cc1cc(C)c(C(=O)/C=C/c2ccc3c(c2)OCO3)c(=O)[nH]1	n	u	n	n
C[n+]1c2n(c3ccccc31)N=C(c1ccc(-c3ccccc3)cc1)CS2	n	10.3µM	u	n
Cc1ccc(N=Nc2ccc3ccccc3c2O)cc1	u	u	u	n
CCN1/C(=C/C=C/C=C/C=C/c2sc3ccccc3[n+]2CC)Sc2ccccc21	n	20.6µM	u	n
CSc1nc(N)nc2c1ncn2CC(=O)NCCCc1ccccc1	n	u	n	n
COc1ccc(C(=O)COC(=O)CN2CC(=O)Oc3ccccc32)cc1Br	14µM	n	n	n
CS(=O)(=O)c1ccc(NC(=O)c2cccc(S(=O)(=O)N3CCN(Cc4ccccc4)CC3)c2)cc1	n	13µM	n	n
CCN1CCN(c2ccc(Nc3ccnc4ccccc34)cc2)CC1	n	n	6.51µM	n
O=[N+]([O-])c1ccccc1/C=C/C=N/n1c(-c2ccco2)n[nH]c1=S	10µM	n	n	n
O=[S+]([O-])(c1cc2ccccc2o1)N1CCN([S+](=O)([O-])c2c(F)cccc2F)CC1	x	n	n	x

Screening results as filed in PubChem BioAssay.
